Drawing on PubChem BioAssay, this text covers composite z-score for 36 compounds.

The test concerns Inhibin beta A chain (activin A). Description: INHBA (activin A) binders on microarrays, primary screen, biochemical, small-molecule microarray, 635 nm fluorescence scan (AID 1107).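 Note: mouse activin A protein probed at 4.33 µg/mL on printed slides; score merges bound-protein fluorescence near 667 nm with spot signal-to-noise.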 The note with it: small-molecule microarray binding, higher = more signal.
`CC(C)C(O)C1C=CC2C(=O)N(C)C(=O)C2N1Nc1ccccc1` (stereo unspecified) displayed a composite z-score of 0.742.

Turning to `Cc1c(NC(=O)/C(C#N)=C/C=C/c2ccc(N(C)C)cc2)c(=O)n(-c2ccccc2)n1C`, the composite z-score amounted to 1.08. The value for `COc1cc(CO)cc(I)c1O[C@H]1C=C(C(=O)NCCO)C[C@@H](N(Cc2ccc(F)cc2)C(=O)C2CCCO2)[C@@H]1O` (stereo partly specified) was 0.676; that for `O=C1C[C@@](C(=O)NCC(F)(F)F)(c2ccc([N+](=O)[O-])cc2)[C@@H](c2ccc(CO)cc2)N1C1CCCCC1` was 0.563; that for `COC(=O)Cn1c(C(=O)N2CCCC2)cc2c1C[C@H]1CN(C(=O)c3ccccc3)[C@@](Cc3ccc(F)cc3)(C(=O)OC)[C@@H]21` was 0.675. As for `O=C(CS)NCCCCCCNC(=O)[C@H]1C[C@H]2C(=O)N[C@@H](Cc3ccccc3)C(=O)N2[C@H]1c1cccc(OCCO)c1`, the figure is 0.68; as for `COc1cc2c(cc1OC)CN(C(=O)[C@H]1[C@@H]3C(=O)O[C@@H](c4ccccc4)[C@@H](c4ccccc4)N3[C@@H](c3ccc(OCCO)cc3)[C@]13C(=O)Nc1ccc(C#CC4(O)CCCCCC4)cc13)CC2`, 1.07; as for `O=C1O[C@H](c2ccccc2)[C@H](c2ccccc2)N2[C@H]1[C@@H](C(=O)O)[C@]1(C(=O)Nc3ccccc31)[C@H]2c1ccc(O)cc1`, -1.37. Compound `CC(=O)N1Cc2ccccc2C[C@]2(N=C(c3ccc(OCCCO)cc3)O[C@@H]2c2ccccc2)C1=O` registered a composite z-score of 0.503. The value for `Cc1ccc(S[C@]2(C(=O)O)CC(=O)N(Cc3ccccc3Cl)[C@@H]2c2ccc(CO)cc2)cc1` was 0.387; that for `COc1c(C)cc(-c2cc3c(c(-c4ccccc4)n2)[Si](C(C)C)(C(C)C)OC3)cc1C` was 1.08. The value for `O=C(CCCCCCC(=O)Nc1ccccc1)N/N=C/c1ccccc1` was 0.18. The value for `CCOC(=O)C[C@H]1[C@H](OC(=O)Cc2ccc3c(c2)OCO3)[C@@H](NC(=O)C2CCCCC2)c2cc(OCCCO)ccc2N1C(=O)c1ccc2ccccc2n1` was 0.0341; that for `O=C(NC1CC1)[C@@H]1c2ccccc2C(=O)N(Cc2ccccc2)[C@H]1c1ccc(CO)cc1` was 0.443. The compound `NC(N)=NCc1cn(CCc2c[nH]c3ccccc23)nn1` gave a composite z-score of 0.307. The compound `COCCCNC(=O)[C@@]1(Sc2ccc(C)cc2)CC(=O)N(Cc2cc(C(F)(F)F)cc(C(F)(F)F)c2)[C@@H]1c1ccc(CO)cc1` displayed a composite z-score of 0.612. Take `O=C1O[C@@H](c2ccccc2)[C@@H](c2ccccc2)N2[C@@H](c3ccc(O)cc3)[C@]3(C(=O)Nc4ccc(C#CC5=CCCCC5)cc43)[C@@H](C(=O)N3CCN(c4ncccn4)CC3)[C@H]12`: the composite z-score is -0.0915. The value for `COCCOC(=O)N1C(=O)[C@@]2(c3cc(C#CC4=CCCCC4)ccc31)[C@H](c1ccccc1OCCO)N1[C@H](c3ccccc3)[C@H](c3ccccc3)OC(=O)[C@H]1[C@@H]2C(=O)N1CCc2cc(OC)c(OC)cc2C1` was -0.244. The value for `CC[C@H]1C2=C3C(CC[C@H]4C(OCc5ccc(F)cc5C(F)(F)F)OC[C@](C)([C@@H]34)N(C(=O)OC(C)(C)C)C2)C2COC(=O)OCC21` (stereo partly specified) was 1.06; that for `CO[C@H]1O[C@H](CO)[C@@H](OC(=O)Nc2ccccc2-c2ccccc2)[C@H](OC(=O)Nc2ccc3c(c2)OCO3)[C@@H]1OC(=O)Nc1ccc2c(c1)OCO2` was 0.691; that for `COCCCNC(=O)[C@@]1(Sc2ccc(C)cc2)CC(=O)N(C2Cc3ccccc3C2)[C@@H]1c1ccc(CO)cc1I` was 0.388.

For the compound `Cc1ccc(S[C@]2(C(=O)NCc3ccccc3)CC(=O)N(C(C)C)[C@@H]2c2ccc(CO)cc2I)cc1`, the composite z-score was 0.929.

Take `CC(C)C(O)C1C=CC2C(=O)N(C)C(=O)C2N1N(c1ccccc1)c1ccccc1` (stereo unspecified): the composite z-score was found to be 1.7. With `O=C1OCC=C[C@H]2OC34C=CCN(Cn5nnc6ccccc65)C(=O)[C@H]3N(CCCCCCO)C(=O)[C@@H]4[C@@H]12` (stereo partly specified), the composite z-score worked out at 0.955. The value for `COC(=O)[C@@]1(Cc2ccccc2)[C@H]2c3cc(C(=O)N4CCCC4)n(Cc4cc(F)cc5c4OCOC5)c3C[C@H]2CN1C(=O)c1ccccc1` was 0.538; that for `O=C(O)[C@H](Cc1ccccc1)n1cc(-c2ccccn2)nn1` was 0.325. The compound `CN(C)CCCNC(=O)[C@@]1(c2ccc([N+](=O)[O-])cc2)CC(=O)N(CC23CC4CC(CC(C4)C2)C3)[C@@H]1c1ccc(CO)cc1` yielded a composite z-score of 1.14. As for `CCOC(=O)C[C@H]1[C@H](OC(=O)c2ccc(-c3ccccc3)cc2)[C@@H](NC(=O)c2ccc3ccccc3n2)c2cc(OCCCO)ccc2N1C(=O)c1ccccc1`, the figure is 0.407; as for `CCOC(=O)C1=CC[C@@H](c2ccccc2)N(S(=O)(=O)c2ccc(C)cc2)C1`, 1.29. Turning to `CCOC(=O)[C@H]1C/C=C/C[C@H](C(=O)OCC)C(=O)O[C@H]2[C@@H](OC)O[C@H](CO)[C@@H](OC(=O)Nc3ccc(OC)cc3)[C@@H]2OC1=O`, the composite z-score was determined as 0.467. The value for `COC(=O)[C@H](Cc1ccccc1)N1CC(/C=C/C2CC2)=C[C@@H]1[C@@H](O)Cc1ccccc1` was 0.142; that for `Cc1ccc(F)cc1S(=O)(=O)N[C@@H]1CCN(Cc2ccc(Oc3ccccc3)cc2)C1` was 0.192; that for `COCCOC(=O)N1C(=O)[C@@]2(c3cc(C#Cc4ccc(OC)cc4)ccc31)[C@H](C(=O)NC[C@H](O)c1ccccc1)[C@H]1C(=O)O[C@H](c3ccccc3)[C@H](c3ccccc3)N1[C@@H]2c1ccc(O)cc1` was 0.033. The value for `CN(C)CCCNC(=O)[C@@H]1c2ccccc2C(=O)N(CC23CC4CC(CC(C4)C2)C3)[C@H]1c1ccc(CO)cc1` was -0.111. As to `CCOC(=O)[C@@H]1[C@@H]2C(=O)N(CC)C(=O)[C@@H]2C[C@@H]1Sc1ccccc1`, the composite z-score came to 0.0622. The value for `CC(C)C(=C=CC[C@@H](O)c1ccccc1OCCO)C[C@@H](O)COCc1ccccc1` was 1.35.
